According to PubChem BioAssay (NCI):
About 79,000 compounds went through this panel and 15% of them were active in at least one assay; those are over-represented in the sample as a whole. Activity calls are given as the source filed them. Cut-off read from the data, not from the text of the source: active = growth inhibition above about 70%; inactive = the rest.

Experiments:
[1] = NCI Yeast Anticancer Drug Screen. Data for the rad50 strain (AID 155);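 note: 0% = growth of vehicle-only cultures of the same strain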; settings: S. cerevisiae rad50 strain growth inhibition, active compounds read high
Method in brief: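 Genetically altered yeast (DNA repair pathway); compound treatment; growth inhibition vs vehicle ctrl.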

[2] = NCI Yeast Anticancer Drug Screen. Data for the mec2-1 strain (AID 157); settings: S. cerevisiae mec2-1 strain, active compounds read high
Method in brief: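 Yeast mec2-1 mutant treated with compound. Readout: growth inhibition vs vehicle controls.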

[3] = NCI Yeast Anticancer Drug Screen. Data for the sgs1 mgt1 strain (AID 161);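 note: 0% = growth of cultures given vehicle only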; settings: S. cerevisiae sgs1 mgt1 strain, active compounds read high
Method in brief: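 Test agents were incubated with a DNA-repair-mutant yeast strain. Growth was then read and compared against vehicle-treated controls.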

[4] = NCI Yeast Anticancer Drug Screen. Data for the cln2 rad14 strain (AID 165);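 note: 0% = growth equal to vehicle treated cultures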; settings: S. cerevisiae cln2 rad14 strain, active compounds read high
Method in brief: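 cln2 rad14 yeast strain; compound exposure; growth inhibition read vs vehicle controls.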

[5] = NCI Yeast Anticancer Drug Screen. Data for the bub3 strain (AID 167); settings: S. cerevisiae bub3 mutant strain, active compounds read high
Method in brief: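 Yeast carrying a defined mutation is treated with each compound, and growth is compared with that of vehicle-exposed cells to give inhibition.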

[6] = NCI Yeast Anticancer Drug Screen. Data for the mlh1 rad18 strain (AID 175); settings: S. cerevisiae mlh1 rad18 strain growth inhibition, active compounds read high
Method in brief: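 Yeast w/ defined DNA-repair lesions; compound exposure; growth vs vehicle controls → % inhibition.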

[7] = at 5.0 µM (retest, dose inferred, filed as 0.5)
[8] = at 50.0 µM (retest, dose inferred, filed as 5.0)

Measured: growth inhibition

c1ccc(N/N=C2/CCCC3/C(=N\Nc4ccccc4)CCCC23)cc1 (configuration not stated)
active: [1]; [8] 99% | [1]; at 50.0 µM 98.2% | [2]; [8] 99% | [3]; [8] 99% | [4]; [8] 99% | [4]; at 50.0 µM 73.8% | [5]; [8] 98% | [6]; [8] 99% | [6]; at 50.0 µM 96.1%
inactive: [1]; [7] 3% | [2]; [7] -5% | [2]; at 50.0 µM 65.5% | [3]; [7] 13% | [3]; at 50.0 µM 63.2% | [4]; [7] -11% | [5]; [7] -8% | [5]; at 50.0 µM 9.85% | [6]; [7] 15%

NS(=O)(=O)c1ccc(NC(=O)Cc2nc3ccccc3s2)cc1
active: [1]; [8] 99% | [1]; at 50.0 µM 91% | [2]; [8] 99% | [2]; at 50.0 µM 91% | [3]; [8] 100% | [3]; at 50.0 µM 93.2% | [4]; [8] 94% | [4]; at 50.0 µM 90.7% | [5]; [8] 99% | [5]; at 50.0 µM 92% | [6]; [8] 99% | [6]; at 50.0 µM 91.2%
inactive: [1]; [7] 36% | [2]; [7] 40% | [3]; [7] 54% | [4]; [7] 31% | [5]; [7] 49% | [6]; [7] 65%

NC1=NCN(C2OC(COCc3ccccc3)C(OCc3ccccc3)C2OCc2ccccc2)C(=O)N1 (configuration not stated)
inactive: [1]; [7] 5% | [1]; [8] 57% | [1]; at 50.0 µM 66.5% | [2]; [7] 8% | [2]; [8] 28% | [2]; at 50.0 µM 45.6% | [3]; [7] 5% | [3]; [8] 59% | [4]; [7] -7% | [4]; [8] 58% | [5]; [7] -1% | [5]; [8] 56% | [6]; [7] 1%
active: [3]; at 50.0 µM 99.4% | [4]; at 50.0 µM 80.2% | [5]; at 50.0 µM 98% | [6]; [8] 86% | [6]; at 50.0 µM 99%

COc1ccccc1C1C(Cl)C(=O)N1n1cnc2ccccc2c1=O (configuration not stated)
active: [1]; at 50.0 µM 83.9% | [3]; at 50.0 µM 84.5% | [5]; at 50.0 µM 83.2% | [6]; at 50.0 µM 76.8%
inactive: [1]; [7] -12% | [1]; [8] -12% | [2]; [7] -29% | [2]; [8] 7% | [2]; at 50.0 µM 49.4% | [3]; [7] -11% | [3]; [8] 2% | [4]; [7] 15% | [4]; [8] 16% | [4]; at 50.0 µM 62.3% | [5]; [7] 9% | [5]; [8] 55% | [6]; [7] -5% | [6]; [8] -3%

Nn1c(-c2ccccc2)nn(C(=O)c2ccccc2)c1=O
active: [6]; at 50.0 µM 87.7%
inactive: [1]; [7] 0% | [1]; [8] 39% | [1]; at 50.0 µM 39.5% | [2]; [7] -2% | [2]; [8] 45% | [2]; at 50.0 µM 39.7% | [3]; [7] 15% | [3]; [8] 50% | [3]; at 50.0 µM 60% | [4]; [7] -1% | [4]; [8] 8% | [4]; at 50.0 µM 30.4% | [5]; [7] -3% | [5]; [8] 62% | [5]; at 50.0 µM 14.7% | [6]; [7] 1% | [6]; [8] 58%

O=C(Nc1ccc(-c2cn3ccccc3n2)cc1)c1cc(Br)ccc1O
inactive: [1]; [7] 4% | [1]; [8] 15% | [1]; at 50.0 µM -21.6% | [2]; [7] 5% | [2]; [8] 7% | [2]; at 50.0 µM -28.6% | [3]; [7] 12% | [3]; [8] 9% | [3]; at 50.0 µM -13.8% | [4]; [7] 33% | [4]; [8] -9% | [4]; at 50.0 µM 39.9% | [5]; [7] 5% | [5]; [8] 6% | [5]; at 50.0 µM -24.4% | [6]; [7] 5% | [6]; [8] 13% | [6]; at 50.0 µM -29.8%

CCCCCC/C=C\CCCCCCCCCc1c(O)c(OC)cc(O)c1CN(C)C
active: [1]; [8] 94% | [1]; at 50.0 µM 80.7% | [2]; [8] 94% | [2]; at 50.0 µM 88.3% | [3]; [8] 96% | [3]; at 50.0 µM 87.1% | [4]; at 50.0 µM 86.2% | [5]; [8] 96% | [5]; at 50.0 µM 80.8% | [6]; [8] 94% | [6]; at 50.0 µM 79.6%
inactive: [1]; [7] 5% | [2]; [7] -17% | [3]; [7] 15% | [4]; [7] 13% | [4]; [8] 30% | [5]; [7] 5% | [6]; [7] 2%

c1cc(CCSSCCc2ccncc2)ccn1
inactive: [1]; [7] 7% | [1]; at 50.0 µM 27.5% | [2]; [7] 1% | [2]; at 50.0 µM 50.9% | [3]; [7] -1% | [3]; at 50.0 µM 33.5% | [4]; [7] 4% | [4]; [8] 42% | [5]; [7] 1% | [5]; at 50.0 µM 38.4% | [6]; [7] 2% | [6]; at 50.0 µM 30.3%
active: [1]; [8] 89% | [2]; [8] 87% | [3]; [8] 79% | [4]; at 50.0 µM 72.8% | [5]; [8] 98% | [6]; [8] 92%

O=C(CS)Nc1ccccc1
inactive: [1]; [7] 13% | [1]; at 50.0 µM 65.4% | [2]; [7] 18% | [2]; at 50.0 µM 57.2% | [3]; [7] 14% | [3]; at 50.0 µM 61.1% | [4]; [7] 9% | [4]; at 50.0 µM 47.5% | [5]; [7] 3% | [5]; at 50.0 µM 56.2% | [6]; [7] 16%
active: [1]; [8] 89% | [2]; [8] 91% | [3]; [8] 93% | [4]; [8] 87% | [5]; [8] 84% | [6]; [8] 95% | [6]; at 50.0 µM 84.1%
